# Assay results taken from PubChem BioAssay AID1159580 (chemical genetic matrix, 2015).
# Several values for one entry are separate records, joined by “and”; a condition that tells them apart may be missing. Equal entries are not always repeated. About 2,000 (36%) of roughly 5,500 compounds were called active. About 18% were inconclusive and are not listed. Cut-off read from the data, not from the text of the source: active = normalized growth mostly below about 0.91 (no sharp cut-off); inconclusive = no clear call, values can overlap the other calls; inactive = mostly above about 0.92. Some of the results follow.
# Assay: chemical genetic growth profiling, strain panel (AID 1159580);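 note: tested at 20 µM; growth read once vehicle control cultures reached saturation at 30 °C; 1 = growth at the plate median or of vehicle wells; lower values mean less growth of the strain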
# Conditions: S. cerevisiae deletion strains, growth OD
smiles,measurement,setting,value
COc1ccc2c(c1)OCc1c-2oc2cc(OC)ccc12,normalized growth,"locus YAL021C, strain ccr4, stronger effect = lower value",0.901 (active)
same,normalized growth,"locus YAL026C, strain drs2, stronger effect = lower value",0.764 (active)
same,normalized growth,"locus YAL030W, strain snc1, stronger effect = lower value",0.919 (active)
same,normalized growth,"locus YBL061C, strain skt5, stronger effect = lower value",0.864 (active)
same,normalized growth,"locus YBR009C, strain hhf1, stronger effect = lower value",0.737 (active)
same,normalized growth,"locus YBR021W, strain FUR4, stronger effect = lower value",0.946 (inactive)
same,normalized growth,"locus YBR023C, strain chs3, stronger effect = lower value",0.862 (active)
same,normalized growth,"locus YBR171W, strain sec66, stronger effect = lower value",0.973 (inactive)
same,normalized growth,"locus YBR229C, strain ROT2, stronger effect = lower value",0.997 (inactive)
same,normalized growth,"locus YBR231C, strain swc5, stronger effect = lower value",0.909 (active)
same,normalized growth,"locus YBR279W, strain paf1, stronger effect = lower value",0.894 (active)
same,normalized growth,"locus YCL011C, strain gbp2, stronger effect = lower value",0.792 (active)
same,normalized growth,"locus YCL016C, strain dcc1, stronger effect = lower value",0.858 (active)
same,normalized growth,"locus YCL029C, strain bik1, stronger effect = lower value",1 (inactive)
same,normalized growth,"locus YCL069W, strain vba3, stronger effect = lower value",0.945 (inactive)
same,normalized growth,"locus YCR088W, strain abp1, stronger effect = lower value",0.945 (inactive)
same,normalized growth,"locus YDL005C, strain med2, stronger effect = lower value",1.02 (inactive)
same,normalized growth,"locus YDL035C, strain GPR1, stronger effect = lower value",0.955 (inactive)
same,normalized growth,"locus YDL040C, strain nat1, stronger effect = lower value",0.988 (inactive)
same,normalized growth,"locus YDL101C, strain DUN1, stronger effect = lower value",0.915 (inactive)
same,normalized growth,"locus YDL134C, strain PPH21, stronger effect = lower value",0.908 (inactive)
same,normalized growth,"locus YDL185W, strain tfp1, stronger effect = lower value",1.05 (inactive)
same,normalized growth,"locus YDL192W, strain arf1, stronger effect = lower value",1.01 (inactive)
same,normalized growth,"locus YDR001C, strain nth1, stronger effect = lower value",0.989 (inactive)
same,normalized growth,"locus YDR069C, strain doa4, stronger effect = lower value",0.959 (inactive)
same,normalized growth,"locus YDR101C, strain arx1, stronger effect = lower value",0.997 (inactive)
same,normalized growth,"locus YDR137W, strain rgp1, stronger effect = lower value",0.415 (active)
same,normalized growth,"locus YDR150W, strain NUM1, stronger effect = lower value",0.991 (inactive)
same,normalized growth,"locus YDR159W, strain sac3, stronger effect = lower value",0.724 (active)
same,normalized growth,"locus YDR162C, strain NBP2, stronger effect = lower value",0.872 (inactive)
same,normalized growth,"locus YDR195W, strain ref2",1.08 (inactive)
same,normalized growth,"locus YDR297W, strain sur2, stronger effect = lower value",0.894 (active)
same,normalized growth,"locus YDR318W, strain mcm21, stronger effect = lower value",0.988 (inactive)
same,normalized growth,"locus YDR334W, strain swr1, stronger effect = lower value",1.01 (inactive)
same,normalized growth,"locus YDR335W, strain msn5, stronger effect = lower value",0.857 (active)
same,normalized growth,"locus YDR388W, stronger effect = lower value",1 (inactive)
same,normalized growth,"locus YDR392W, strain spt3, stronger effect = lower value",0.162 (active)
same,normalized growth,"locus YDR502C, strain sam2, stronger effect = lower value",0.985 (inactive)
same,normalized growth,"locus YEL003W, strain gim4, stronger effect = lower value",0.806 (active)
same,normalized growth,"locus YEL037C, strain rad23, stronger effect = lower value",0.986 (inactive)
same,normalized growth,"locus YEL061C, strain CIN8 (second series), stronger effect = lower value",0.777 (active)
same,normalized growth,"locus YEL061C, strain CIN8, stronger effect = lower value",0.666 (active)
same,normalized growth,"locus YER015W, strain faa2, stronger effect = lower value",0.9 (active)
same,normalized growth,"locus YER016W, strain bim1, stronger effect = lower value",0.87 (active)
same,normalized growth,"locus YER110C, stronger effect = lower value",0.995 (inactive)
same,normalized growth,"locus YER111C, strain swi4, stronger effect = lower value",0.84 (active)
same,normalized growth,"locus YER155C, strain BEM2 (second series), stronger effect = lower value",0.505 (active)
same,normalized growth,"locus YER155C, strain BEM2, stronger effect = lower value",0.941 (inactive)
same,normalized growth,"locus YFR010W, strain ubp6, stronger effect = lower value",0.942 (inactive)
same,normalized growth,"locus YGL078C, strain dbp3, stronger effect = lower value",1.03 (inactive)
same,normalized growth,"locus YGL086W, strain mad1, stronger effect = lower value",0.947 (inactive)
same,normalized growth,"locus YGL167C, strain pmr1, stronger effect = lower value",0.977 (inactive)
same,normalized growth,"locus YGL173C, strain kem1, stronger effect = lower value",0.851 (active)
same,normalized growth,"locus YGL227W, strain vid30, stronger effect = lower value",0.935 (inactive)
same,normalized growth,"locus YGL240W, strain doc1, stronger effect = lower value",0.756 (active)
same,normalized growth,"locus YGL248W, strain PDE1, stronger effect = lower value",0.84 (active)
same,normalized growth,"locus YGL253W, strain hxk2, stronger effect = lower value",0.866 (active)
same,normalized growth,"locus YGR078C, strain PAC10, stronger effect = lower value",0.943 (inactive)
same,normalized growth,"locus YGR135W, strain pre9, stronger effect = lower value",1.01 (inactive)
same,normalized growth,"locus YGR252W, strain gcn5, stronger effect = lower value",0.967 (inactive)
same,normalized growth,"locus YHR013C, strain ard1, stronger effect = lower value",0.975 (inactive)
same,normalized growth,"locus YHR027C, strain rpn1, stronger effect = lower value",0.916 (active)
same,normalized growth,"locus YHR030C, strain SLT2, stronger effect = lower value",0.966 (inactive)
same,normalized growth,"locus YHR079C, strain IRE1 (second series), stronger effect = lower value",1 (inactive)
same,normalized growth,"locus YHR079C, strain IRE1, stronger effect = lower value",0.951 (inactive)
same,normalized growth,"locus YHR094C, strain hxt1, stronger effect = lower value",1.02 (inactive)
same,normalized growth,"locus YHR129C, strain ARP1, stronger effect = lower value",0.779 (active)
same,normalized growth,"locus YHR142W, strain chs7, stronger effect = lower value",0.659 (active)
same,normalized growth,"locus YHR200W, strain rpn10, stronger effect = lower value",1.01 (inactive)
same,normalized growth,"locus YIL066C, strain RNR3, stronger effect = lower value",0.745 (active)
same,normalized growth,"locus YIL073C, strain SPO22, stronger effect = lower value",1.18 (inactive)
same,normalized growth,"locus YIL125W, strain kgd1, stronger effect = lower value",0.996 (inactive)
same,normalized growth,"locus YIR030C, strain dcg1, stronger effect = lower value",1 (inactive)
same,normalized growth,"locus YJL092W, strain hpr5, stronger effect = lower value",0.943 (inactive)
same,normalized growth,"locus YJL095W, strain BCK1 (second series), stronger effect = lower value",0.761 (active)
same,normalized growth,"locus YJL095W, strain BCK1, stronger effect = lower value",0.542 (active) and 0.952 (inactive)
same,normalized growth,"locus YJL115W, strain asf1, stronger effect = lower value",0.995 (inactive)
same,normalized growth,"locus YJL129C, strain trk1, stronger effect = lower value",0.839 (active)
same,normalized growth,"locus YJL134W, strain LCB3, stronger effect = lower value",1.01 (inactive)
same,normalized growth,"locus YJL154C, strain vps35, stronger effect = lower value",1 (inactive)
same,normalized growth,"locus YJL164C, strain tpk1, stronger effect = lower value",0.79 (active)
same,normalized growth,"locus YJL166W, strain qcr8, stronger effect = lower value",0.779 (active)
same,normalized growth,"locus YJL168C, strain set2, stronger effect = lower value",1.01 (inactive)
same,normalized growth,"locus YJR043C, strain POL32, stronger effect = lower value",0.953 (inactive)
same,normalized growth,"locus YJR066W, strain TOR1, stronger effect = lower value",0.876 (inactive)
